PubChem BioAssay (NCATS)
Several values for one entry are separate records, joined by “and”; a condition that tells them apart may be missing. Equal values may be shown once. Inconclusive results are not listed. Activity calls are given as the source filed them. Unless noted, calls follow the shape of the dose curve; as a rule, active = well fitted curve in the direction sought with a large enough effect; inconclusive = small, poorly fitted or top-dose-only effect, or another doubt; inactive = no such curve, though single readings can be large; an effect the other way counts as inactive or inconclusive.

Columns and labels:
[1] = target: Estrogen receptor (Homo sapiens) (UniProt P03372); assay: qHTS assay for small molecule antagonists of estrogen receptor alpha signaling (AID 588513; active = well fitted curve in the direction sought with a large enough effect in the signal ratio, with a control signal flat, not every such curve was filed as active; the % refers to the signal ratio; also: % is scaled to controls: 0 for no effect and ±100 for the full control effect)
Sequence of Estrogen receptor (Homo sapiens) (P03372 whole entry, looked up): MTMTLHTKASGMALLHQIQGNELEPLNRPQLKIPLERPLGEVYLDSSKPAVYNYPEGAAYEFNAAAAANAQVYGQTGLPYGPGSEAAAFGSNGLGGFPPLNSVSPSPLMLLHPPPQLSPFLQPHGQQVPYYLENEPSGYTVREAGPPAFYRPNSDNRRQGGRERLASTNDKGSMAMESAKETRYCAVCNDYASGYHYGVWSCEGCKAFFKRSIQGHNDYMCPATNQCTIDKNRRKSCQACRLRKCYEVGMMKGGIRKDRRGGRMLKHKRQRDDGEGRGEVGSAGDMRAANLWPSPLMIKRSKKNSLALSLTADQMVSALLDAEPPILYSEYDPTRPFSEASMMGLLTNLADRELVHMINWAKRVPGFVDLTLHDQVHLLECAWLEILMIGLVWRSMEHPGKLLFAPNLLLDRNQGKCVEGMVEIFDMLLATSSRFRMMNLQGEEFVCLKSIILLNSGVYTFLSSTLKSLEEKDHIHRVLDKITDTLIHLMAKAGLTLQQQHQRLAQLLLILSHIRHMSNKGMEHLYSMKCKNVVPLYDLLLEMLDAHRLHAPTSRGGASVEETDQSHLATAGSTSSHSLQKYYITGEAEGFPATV
How it was run: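 Beta-lactamase reporter, antagonist mode, HEK 293 GripTite cells; 0.5nM E2 stimulus, 18 h, 37 C; CCF4 dye 2 h RT; fluorescence. IC50 and efficacy from Hill fits, normalized to E2 and DMSO.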

[2] = target: Peroxisome proliferator-activated receptor delta (Homo sapiens) (UniProt Q03181); assay: qHTS assay for small molecule agonists of peroxisome proliferator-activated receptor delta signaling (AID 588534; calls by dose curve;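 also: 0% = DMSO basal wells and 100% = positive control agonist at 10 µM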)
Sequence of Peroxisome proliferator-activated receptor delta (Homo sapiens) (Q03181 whole entry, looked up): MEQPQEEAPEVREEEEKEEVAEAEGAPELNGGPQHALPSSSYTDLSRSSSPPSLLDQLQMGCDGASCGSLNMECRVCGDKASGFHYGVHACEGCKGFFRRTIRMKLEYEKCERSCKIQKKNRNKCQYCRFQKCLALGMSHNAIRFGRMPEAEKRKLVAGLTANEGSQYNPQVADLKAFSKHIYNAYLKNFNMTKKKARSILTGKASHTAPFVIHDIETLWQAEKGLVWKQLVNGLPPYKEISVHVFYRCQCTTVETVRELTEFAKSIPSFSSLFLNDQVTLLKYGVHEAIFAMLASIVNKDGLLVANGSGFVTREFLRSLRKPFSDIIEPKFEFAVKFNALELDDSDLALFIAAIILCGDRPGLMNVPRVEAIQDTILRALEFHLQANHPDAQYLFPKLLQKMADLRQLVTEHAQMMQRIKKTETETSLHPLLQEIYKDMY
How it was run: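 Titration series tested in agonist mode on beta-lactamase reporter cells; 18 hrs at 37 C after a 5 hr pre-incubation. Readout: CCF4 fluorescence, 2 hrs RT. Hill equation gives EC50 and maximal response.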

[3] = qHTS assay for small molecule antagonists of peroxisome proliferator-activated receptor delta signaling (AID 588535); conditions: HEK293T PPARd-UAS-bla, beta-lactamase FRET ratio, 18 h; 460 nm channel;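 also: cells co-treated with a PPAR-delta agonist as stimulator during compound exposure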
How it was run: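 Compounds tested in titration on PPAR-delta-UAS-bla HEK293T cells grown in charcoal/dextran-stripped serum (2%); beta-lactamase activity read via CCF4 emission at 460 and 530 nm.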

[4] = target: Peroxisome proliferator-activated receptor gamma (Homo sapiens) (UniProt P37231); assay: qHTS assay for small molecule antagonists of peroxisome proliferator-activated receptor gamma signaling (AID 588537; active = well fitted inhibition curve with a large enough effect in the signal ratio, with a control signal flat, not every such curve was filed as active; the % refers to the signal ratio;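 also: reporter cells co-stimulated with 50 nM rosiglitazone agonist during compound treatment; % of control where 0% means no effect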)
Sequence of Peroxisome proliferator-activated receptor gamma (Homo sapiens) (P37231 whole entry, looked up): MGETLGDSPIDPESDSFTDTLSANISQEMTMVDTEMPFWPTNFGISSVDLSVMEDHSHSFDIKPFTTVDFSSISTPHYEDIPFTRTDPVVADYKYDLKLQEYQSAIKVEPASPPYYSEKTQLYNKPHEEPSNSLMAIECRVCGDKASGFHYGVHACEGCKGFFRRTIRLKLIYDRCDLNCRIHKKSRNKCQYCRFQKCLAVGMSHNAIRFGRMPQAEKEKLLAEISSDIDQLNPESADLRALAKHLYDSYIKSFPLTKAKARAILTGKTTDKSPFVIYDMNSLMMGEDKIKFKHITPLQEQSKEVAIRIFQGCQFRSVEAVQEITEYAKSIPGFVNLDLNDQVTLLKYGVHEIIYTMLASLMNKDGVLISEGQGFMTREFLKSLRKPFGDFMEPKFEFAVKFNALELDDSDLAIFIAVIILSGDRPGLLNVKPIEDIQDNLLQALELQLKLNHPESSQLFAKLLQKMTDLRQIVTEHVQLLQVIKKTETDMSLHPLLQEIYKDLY
How it was run: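 HEK293 cells, PPAR-gamma-UAS-bla, 3000/well. Pre-incubation 6-6.5 h, 37 C. Compound titration with rosiglitazone 50 nM final, 16 h. CCF4 dye, 2 h RT, dual-emission fluorescence.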

[5] = target: Vitamin D3 receptor (Homo sapiens) (UniProt P11473); assay: qHTS assay for small molecule agonists of vitamin D receptor signaling (AID 588543; calls by dose curve;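 also: 0% = DMSO basal and 100% = reference agonist control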)
Sequence of Vitamin D3 receptor (Homo sapiens) (P11473 whole entry, looked up): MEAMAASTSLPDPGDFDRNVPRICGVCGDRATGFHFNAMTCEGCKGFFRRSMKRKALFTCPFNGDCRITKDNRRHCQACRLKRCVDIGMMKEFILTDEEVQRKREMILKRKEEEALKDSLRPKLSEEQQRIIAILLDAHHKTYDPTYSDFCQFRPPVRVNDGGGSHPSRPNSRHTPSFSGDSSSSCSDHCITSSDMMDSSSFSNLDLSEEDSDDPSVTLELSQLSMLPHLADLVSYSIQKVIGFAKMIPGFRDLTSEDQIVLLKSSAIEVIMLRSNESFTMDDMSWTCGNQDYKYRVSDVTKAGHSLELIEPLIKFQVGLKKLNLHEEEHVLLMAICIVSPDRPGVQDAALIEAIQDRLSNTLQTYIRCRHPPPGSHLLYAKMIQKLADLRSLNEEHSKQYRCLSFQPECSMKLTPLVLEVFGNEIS
How it was run: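 β-lactamase reporter, VDR-UAS-bla HEK293T, agonist mode. Cells plated 5 h at 37 °C, compound titration 16 h at 37 °C, CCF4 dye 2 h RT, ratio 460/530 nm. Hill fit → EC50, efficacy vs 50 nM 1α,25-(OH)2D3.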

[6] = qHTS assay for small molecule agonists of retinoid X receptor alpha signaling (AID 588544; calls by dose curve;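 as to activation: 0% = DMSO basal wells and 100% = reference agonist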); conditions: HEK293T RXRa-UAS-bla, beta-lactamase reporter, 18 h; 530 nm emission
[7] = target: Retinoic acid receptor RXR-alpha (Homo sapiens) (UniProt P19793); assay: as above
Sequence of Retinoic acid receptor RXR-alpha (Homo sapiens) (P19793 whole entry, looked up): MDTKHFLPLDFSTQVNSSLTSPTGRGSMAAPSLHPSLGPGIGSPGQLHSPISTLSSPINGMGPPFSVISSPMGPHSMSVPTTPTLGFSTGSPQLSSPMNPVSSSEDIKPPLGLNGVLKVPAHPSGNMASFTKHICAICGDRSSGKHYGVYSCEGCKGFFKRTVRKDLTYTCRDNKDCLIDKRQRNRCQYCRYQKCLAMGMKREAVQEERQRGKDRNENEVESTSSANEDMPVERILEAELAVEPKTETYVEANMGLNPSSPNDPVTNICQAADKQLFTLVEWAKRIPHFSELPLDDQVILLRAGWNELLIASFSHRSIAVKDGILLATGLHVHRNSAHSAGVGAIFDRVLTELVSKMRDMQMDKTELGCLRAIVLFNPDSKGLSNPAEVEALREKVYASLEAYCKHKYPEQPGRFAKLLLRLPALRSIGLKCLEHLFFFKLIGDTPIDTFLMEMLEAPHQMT

[8] = target: Thyroid hormone receptor beta (Homo sapiens) (UniProt P10828); assay: qHTS assay for small molecule agonists of thyroid hormone receptor beta signaling (AID 588545; calls by dose curve;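 also: 0% = DMSO only and 100% = 10 nM T3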)
Sequence of Thyroid hormone receptor beta (Homo sapiens) (P10828 whole entry, looked up): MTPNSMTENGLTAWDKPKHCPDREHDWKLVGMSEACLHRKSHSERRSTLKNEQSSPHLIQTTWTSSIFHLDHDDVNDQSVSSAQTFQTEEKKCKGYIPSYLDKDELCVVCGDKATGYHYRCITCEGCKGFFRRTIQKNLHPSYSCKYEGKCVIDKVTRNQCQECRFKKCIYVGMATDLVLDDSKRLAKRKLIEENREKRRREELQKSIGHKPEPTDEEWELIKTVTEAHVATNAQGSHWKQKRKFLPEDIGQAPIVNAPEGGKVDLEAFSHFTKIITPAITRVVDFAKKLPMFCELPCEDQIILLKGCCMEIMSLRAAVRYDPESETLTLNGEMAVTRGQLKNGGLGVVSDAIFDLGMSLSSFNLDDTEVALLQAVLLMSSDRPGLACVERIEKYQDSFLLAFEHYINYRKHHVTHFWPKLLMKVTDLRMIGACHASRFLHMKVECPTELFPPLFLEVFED
How it was run: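 Stimulation of a TR-driven beta-lactamase reporter was quantified in GripTite HEK 293 cells. Compound series ran for 18 hrs; curves were normalized to T3 and DMSO controls and fitted to yield EC50.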

[9] = qHTS assay for small molecule antagonists of retinoid X receptor alpha signaling (AID 588546; active = well fitted inhibition curve with a large enough effect in the signal ratio, with a control signal flat, not every such curve was filed as active; the % refers to the signal ratio;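 also: cells stimulated with 9-cis-retinoic acid as agonist; % is scaled to controls: 0 for no effect and ±100 for the full control effect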); conditions: HEK293T RXRa-UAS-bla, beta-lactamase ratio, antagonist mode; measured here: W530 green channel, cytotoxicity proxy
How it was run: (§1)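 Beta-lactamase reporter inhibition, read as CCF4 fluorescence ratio (ex 405, em 460/530 nm) after 2 h at RT. HEK293T UAS-bla cells, 2500/well, were stimulated with 9-cis-RA at 500 or 100 nM final alongside test compound for 18 h at 37 C.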

[10] = target: Retinoic acid receptor RXR-alpha (Homo sapiens) (UniProt P19793); assay: as above; conditions: HEK293T RXRa-UAS-bla, beta-lactamase ratio, antagonist mode
How it was run: as §1

[11] = qHTS assay for small molecule activators of the p53 signaling pathway (AID 651743; active = well fitted activation curve with a large enough effect in the signal ratio, not every such curve was filed as active; the % refers to the signal ratio; also: series mostly up to about 92 µM; % of control where 0% means no effect); conditions: HCT-116 p53RE-bla, beta-lactamase FRET ratio, 16 h; activation: stronger effect = higher value
How it was run: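 Here HCT-116 cells with an integrated p53-responsive beta-lactamase gene were incubated with compounds (16 hours, 37 C) after a 5-hour plating period; beta-lactamase activity was detected as fluorescence intensity via B/G FRET substrate.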

[12] = qHTS assay for environmental chemicals that activate the Aryl hydrocarbon Receptor (AhR) signaling pathway (AID 651777); conditions: 1A2-DRE human hepatoma cells, luciferase, 24 h; activation: stronger effect = higher value; also: % of control where 0% means no effect; nearly all actives have a fitted effect of over 15% in size
How it was run: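 Quantitative HTS in stably transfected human liver-derived cells whose luciferase gene sits downstream of the CYP1A2 promoter and dioxin response element. After 24 hr exposure at 37 C, One-Glo luminescence was measured.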

[13] = target: Peroxisome proliferator-activated receptor alpha (Homo sapiens) (UniProt Q07869); assay: qHTS assay for small molecule agonists of the peroxisome proliferator-activated receptor alpha (PPARalpha) signaling pathway (AID 651778); conditions: PathHunter PPARalpha complementation, chemiluminescence, 6 h; max response: stronger effect = higher value; also: % of control where 0% means no effect
Sequence of Peroxisome proliferator-activated receptor alpha (Homo sapiens) (Q07869 whole entry, looked up): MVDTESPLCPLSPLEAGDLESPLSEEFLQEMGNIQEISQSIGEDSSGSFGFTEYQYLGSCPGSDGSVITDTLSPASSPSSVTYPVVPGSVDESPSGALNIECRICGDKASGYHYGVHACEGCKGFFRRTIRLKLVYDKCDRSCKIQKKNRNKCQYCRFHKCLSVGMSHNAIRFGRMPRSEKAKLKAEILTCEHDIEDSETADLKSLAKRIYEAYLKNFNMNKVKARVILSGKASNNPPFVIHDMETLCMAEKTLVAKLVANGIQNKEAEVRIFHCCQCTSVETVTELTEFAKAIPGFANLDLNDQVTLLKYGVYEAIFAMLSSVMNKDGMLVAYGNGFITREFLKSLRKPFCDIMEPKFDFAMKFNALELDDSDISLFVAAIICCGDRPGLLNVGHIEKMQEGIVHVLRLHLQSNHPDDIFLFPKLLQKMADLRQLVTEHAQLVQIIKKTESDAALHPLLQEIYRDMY
How it was run: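 Cells plated at 2,000/well and held overnight at 37 C, 5% CO2, then compound added by pin tool for 6 hr; after PathHunter detection reagent and 60 min at room temperature, chemiluminescence from enzyme complementation was read.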

[14] = qHTS assay for small molecule agonists of the antioxidant response element (ARE) signaling pathway measured by Nrf2-dependant transcriptional activity (AID 720636; active = well fitted curve in the direction sought with a large enough effect in the repeat runs; an effect the other way counts as inactive or inconclusive; also: % of control where 0% means no effect)
How it was run: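 Quantitative HTS format in HepG2 cells stably expressing an ARE-luciferase reporter; 16 hr compound treatment at 37 C, luciferase signal detected with ONE-Glo.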

[15] = qHTS assay for small molecule agonists of the antioxidant response element (ARE) signaling pathway measured by Nrf2-dependant transcriptional activity - cell viability counter screen (AID 720653; active = well fitted curve in the direction sought with a large enough effect in the repeat runs; an effect the other way counts as inactive or inconclusive; also: % is scaled to controls: 0 for no effect and ±100 for the full control effect); conditions: ARE-bla HepG2 viability, CellTiter-Glo ATP luminescence, 16 h; max response: stronger effect = lower value
How it was run: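 ARE-bla HepG2 cells (2,000/well) rested 5 hrs at 37C/5% CO2, then exposed to compounds in DMSO for 16 hrs. Viability was read in the same wells as intracellular ATP by luminescence, 30 min at room temperature after reagent addition.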

[16] = qHTS assay for cell viability of HEK293 cells (AID 743288); conditions: ATP luminescence (CellTiter-Glo), 18 h; max response: stronger effect = lower value; also: % is scaled to controls: 0 for no effect and ±100 for the full control effect; nearly all actives have a fitted effect of over 50% in size
How it was run: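 ATP luminescence (CellTiter-Glo) reports metabolically competent cell number after parental HEK293 cells, 2,000/well, were treated with DMSO-dissolved compounds for 18 h at 37 C; reagent incubation 30 min, room temperature.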

[17] = qHTS assay for cell viability of the p53RE-bla HCT-116 cell line (AID 743292); also: % is scaled to controls: 0 for no effect and ±100 for the full control effect; nearly all actives have a fitted effect of over 55% in size
How it was run: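 Viability of compound-treated p53RE-bla HCT-116 cells is taken from ATP-dependent luciferase luminescence. Treatment lasts 16 h at 37 C after a 5 h settling period; detection follows 30 min at room temperature.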

[18] = target: Nuclear receptor subfamily 1 group I member 2 (Rattus norvegicus) (UniProt Q9R1A7); assay: qHTS assay for small molecule activators of the rat pregnane X receptor (rPXR) signaling pathway (AID 651751; call rule not given here; also: 0% is about no effect); conditions: rPXR reporter cells, luciferase (One-Glo), 24 h
Sequence of Nuclear receptor subfamily 1 group I member 2 (Rattus norvegicus) (Q9R1A7 whole entry, looked up): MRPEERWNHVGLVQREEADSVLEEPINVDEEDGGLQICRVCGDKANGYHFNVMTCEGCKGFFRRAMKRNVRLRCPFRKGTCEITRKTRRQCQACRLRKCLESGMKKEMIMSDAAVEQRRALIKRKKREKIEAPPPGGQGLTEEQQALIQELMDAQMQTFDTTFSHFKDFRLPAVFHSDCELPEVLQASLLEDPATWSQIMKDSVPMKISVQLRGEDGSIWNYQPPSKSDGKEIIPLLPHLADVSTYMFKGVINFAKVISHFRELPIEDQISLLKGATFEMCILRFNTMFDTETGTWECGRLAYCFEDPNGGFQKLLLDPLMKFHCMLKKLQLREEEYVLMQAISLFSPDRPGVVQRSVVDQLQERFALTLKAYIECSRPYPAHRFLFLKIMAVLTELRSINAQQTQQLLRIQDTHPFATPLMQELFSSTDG

[19] = target: Peroxisome proliferator-activated receptor gamma (Homo sapiens) (UniProt P37231); assay: qHTS assay for small molecule agonists of peroxisome proliferator-activated receptor gamma signaling (AID 588536; active = well fitted curve in the direction sought with a large enough effect in the signal ratio, with a control signal flat, not every such curve was filed as active; the % refers to the signal ratio;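 also: 0% = DMSO basal wells and 100% = rosiglitazone at 2 µM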)
How it was run: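 Using GeneBLAzer HEK293 cells, response was quantified by CCF4 fluorescence and normalized between basal DMSO (0%) and rosiglitazone 2 uM (100%); curves yielded half-maximal stimulation concentration and efficacy.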

[20] = target: Vitamin D3 receptor (Homo sapiens) (UniProt P11473); assay: qHTS assay for small molecule antagonists of vitamin D receptor signaling (AID 588541; calls by dose curve;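 also: receptor activated by calcitriol during compound treatment; series mostly up to about 77 µM; % is scaled to controls: 0 for no effect and ±100 for the full control effect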)
How it was run: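 VDR-UAS-bla HEK293T cells (2000/well, 2% charcoal-stripped FBS) were treated with titrated compounds plus 1-alpha,25-dihydroxyvitamin D3 (50 nM or 3 nM final) for 16 h at 37 C. CCF4 beta-lactamase fluorescence was read; Hill fits gave IC50.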

| Compound | Potency [1] | outcome [2] | max response [3] | Potency [4] | outcome [5] | max response [6] | Potency [7] | Potency [8] | max response [9] | max response [10] | activation [11] | activation [12] | max response [13] | Potency [14] | max response [15] | max response [16] | Potency [17] | max response [18] | Potency [19] | Potency [20] |
| --- | --- | --- | --- | --- | --- | --- | --- | --- | --- | --- | --- | --- | --- | --- | --- | --- | --- | --- | --- | --- |
| CCOS(=O)(=O)OCC | inactive | inactive | -21.4% | inactive | inactive | -16.7% | inactive | inactive | -7.24% | 4.62% (inactive) | -2.08% (inactive) | -0.0167% (inactive) | -1.06% (inactive) | inactive | -6.17% (inactive) | 1.11% (inactive) | inactive | 3.38% (inactive) | – | – |
| Cc1c(COC(=O)C2C(/C=C(\Cl)C(F)(F)F)C2(C)C)cccc1-c1ccccc1 (stereo not drawn) | inactive | inactive | 11.3% | inactive | inactive | – | – | inactive | 1.28% | -11.6% (inactive) | 2.17% (inactive) | -0.984% (inactive) | -0.35% (inactive) | inactive | -14.6% (inactive) | -17.7% (inactive) | – | – | inactive | inactive |
| CCNc1nc(NCC)nc(SC)n1 | inactive | – | – | – | inactive | -4.09% | inactive | inactive | -14% | -3.26% (inactive) | -3.86% (inactive) | – | 0.186% (inactive) | inactive | 8.18% (inactive) | -5.22% (inactive) | inactive | 1.83% (inactive) | inactive | inactive |
| O=P(O)(O)CCCl | inactive | inactive | -15.9% | inactive | inactive | – | – | inactive | -6.38% | 5.61% (inactive) | -3.48% (inactive) and 2.67% (inactive) | -0.0383% (inactive) and -0.0843% (inactive) | 0.775% (inactive) and -1.46% (inactive) | inactive | -26.8% (inactive) and 3.51% (inactive) | -9.79% (inactive) and -10.1% (inactive) | inactive | -9.16% (inactive) and -4.17% (inactive) | – | inactive |
| CN(C)c1nc(=O)n(C2CCCCC2)c(=O)n1C | inactive | inactive | 12.4% | inactive | inactive | -8.9% | inactive | inactive | -2.46% | -11.2% (inactive) | – | 0.25% (inactive) | 0.605% (inactive) | inactive | 8.36% (inactive) | -6.56% (inactive) | inactive | 1.22% (inactive) | inactive | inactive |
| COP(=S)(OC)Oc1nc(Cl)c(Cl)cc1Cl | inactive | – | – | – | – | – | – | inactive | 2.88% | 15.1% (inactive) | 10.9% (inactive) | 0.0215% (inactive) | -0.488% (inactive) | inactive | -2.62% (inactive) | -14.5% (inactive) | inactive | -1.85% (inactive) | – | – |
